# Experimental data reported in PubChem BioAssay AID2414 (Southern Research Specialized Biocontainment Screening …, 2010).
# Potency and affinity values are given separately. Activity calls are given as the source filed them. Entries that show only a call come without a potency. No rule for the calls is given here.
# Experiment: Vero 76 cell viability after compound exposure – Vero 76 cells, synthesized analogs, cytotoxicity control for West Nile virus antiviral project, SAR follow-up (AID 2414)
# Conditions: Vero 76 cells viability, cytotoxicity CC50; series mostly up to 66.6 µM
row,SMILES,outcome
1,COc1ccc(Cn2nc(C)cc2OC(=O)c2c(F)ccc(C)c2F)cc1,inactive
2,OC1c2cc(I)ccc2N=C2CCCN21 (centres undefined),inactive
3,O=C(CSc1nc2ccccc2c(=O)n1-c1ccc(F)cc1F)Nc1ccc(N2CCOCC2)cc1,inactive
4,OC1c2c(F)cccc2N=C2CCCN21 (centres undefined),inactive
5,O=c1c2cc([N+](=O)[O-])ccc2nc2n1CCC2,inactive
6,O=c1c2cc(Cl)cc(Cl)c2nc2n1CCC2,inactive
7,O=C(CSc1nc2ccc(F)cc2c(=O)n1-c1ccccc1)Nc1ccc2c(c1)CCC2,inactive
8,CCCN(C(=O)c1ccccc1Cl)c1nc(-c2ccc(OC)cc2)cs1,inactive
9,O=c1c2cc(I)ccc2nc2n1CCC2,inactive
10,COc1ccc(-c2csc(N(C)C(=O)c3ccccc3Cl)n2)cc1,inactive
11,O=c1c2cccc(Cl)c2nc2n1CCC2,inactive
12,CCCCN(C(=O)c1ccccc1Cl)c1nc(-c2ccc(OC)cc2)cs1,inactive
13,COc1ccc(Cn2nc(C)cc2OC(=O)c2ccccc2)cc1,inactive
14,OC1c2c(F)cccc2N=C2CCCCCN21 (centres undefined),inactive
15,Cc1cccc2c(=O)n3c(nc12)CCC3,inactive
16,Nc1ccc2nc3n(c(=O)c2c1)CCC3,inactive
17,CC(=O)Nc1ccc2nc3n(c(=O)c2c1)CCC3,inactive

row,SMILES,outcome
1,O=C(CSc1nc2ccccc2c(=O)n1-c1ccc(F)cc1)Nc1ccc2c(c1)OCCO2,inactive
2,O=[N+]([O-])c1ccc2c(c1)C(O)N1CCCC1=N2 (centres undefined),inactive
3,CC1(O)c2cc(Br)ccc2N=C2CCCN21 (centres undefined),inactive
4,COc1ccccc1NC(=O)CSc1nc2ccccc2c(=O)n1-c1ccc(F)cc1,inactive
5,OC1c2cc(Cl)cc(Cl)c2N=C2CCCN21 (centres undefined),inactive
6,COc1ccc(-c2csc(N(CCCBr)C(=O)c3ccccc3Cl)n2)cc1,inactive
7,OC1c2c(F)cccc2N=C2CCCCN21 (centres undefined),inactive
8,COc1ccc(Cn2nc(C)cc2OC(=O)c2c(F)cccc2F)cc1,inactive
9,Cc1cc(OC(=O)c2c(F)cccc2F)n(Cc2ccccc2)n1,inactive
10,Cc1cccc2nc3n(c(=O)c12)CCC3,inactive
11,O=C(CSc1nc2cccc(F)c2c(=O)n1-c1ccccc1)Nc1ccc2c(c1)CCC2,inactive
12,O=c1c2c(F)cccc2nc2n1CCC2,inactive
13,CC1CC(C)CN(C(=O)CSc2nc3ccccc3c(=O)n2-c2ccc(F)cc2)C1 (centres undefined),inactive
14,Cc1ccc2nc3n(c(=O)c2c1)CCC3,inactive
15,COc1ccc(NC(=O)CSc2nc3ccccc3c(=O)n2-c2ccc(F)cc2)cc1,inactive
16,OC1c2cc(Br)ccc2N=C2CCCCN21 (centres undefined),inactive
17,COc1ccc(-c2csc(N(Cc3ccccc3)C(=O)c3ccccc3Cl)n2)cc1,inactive
